Screen size: about 5,500 compounds; about 2,000 (36%) were called active. Inconclusive results (about 18%) are left out. Cut-off read from the data, not from the text of the source: active = normalized growth mostly below about 0.91 (no sharp cut-off); inconclusive = no clear call, values can overlap the other calls; inactive = mostly above about 0.92. Some of the results follow.
Experiment: chemical genetic growth profiling, strain panel (AID 1159580);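 note: tested at 20 µM; growth read once vehicle control cultures reached saturation at 30 °C; 1 = growth at the plate median or of vehicle wells; lower values mean less growth of the strain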
Settings: S. cerevisiae deletion strains, growth OD

Measured: normalized growth

Cc1scc2c1N(C(=O)CN1CCN(C)CC1)c1ccccc1NC2=O
inactive: locus YAL013W, strain DEP1, stronger effect = lower value 0.967 | locus YAL021C, strain ccr4, stronger effect = lower value 0.984 | locus YAL026C, strain drs2, stronger effect = lower value 0.972 | locus YAL030W, strain snc1, stronger effect = lower value 0.939 | locus YAL040C, strain CLN3, stronger effect = lower value 0.985 | locus YBL061C, strain skt5, stronger effect = lower value 0.963 | locus YBR009C, strain hhf1, stronger effect = lower value 0.989 | locus YBR023C, strain chs3, stronger effect = lower value 0.947 | locus YBR171W, strain sec66, stronger effect = lower value 0.954 | locus YBR231C, strain swc5, stronger effect = lower value 0.972 | locus YBR279W, strain paf1, stronger effect = lower value 0.958 | locus YCL011C, strain gbp2, stronger effect = lower value 0.954 | locus YCL016C, strain dcc1, stronger effect = lower value 0.975 | locus YCL061C, strain MRC1 (second series), stronger effect = lower value 1 | locus YCL069W, strain vba3, stronger effect = lower value 0.971 | locus YCR088W, strain abp1, stronger effect = lower value 0.969 | locus YDL005C, strain med2, stronger effect = lower value 0.956 | locus YDL040C, strain nat1, stronger effect = lower value 0.967 | locus YDR001C, strain nth1, stronger effect = lower value 0.948 | locus YDR069C, strain doa4, stronger effect = lower value 0.922 | locus YDR137W, strain rgp1, stronger effect = lower value 0.941 | locus YDR150W, strain NUM1, stronger effect = lower value 0.998 | locus YDR159W, strain sac3, stronger effect = lower value 0.94 | locus YDR195W, strain ref2 0.899 | locus YDR297W, strain sur2, stronger effect = lower value 0.974 | locus YDR334W, strain swr1, stronger effect = lower value 0.943 | locus YDR335W, strain msn5, stronger effect = lower value 0.955 | locus YDR363W, strain ESC2, stronger effect = lower value 0.984 | locus YDR392W, strain spt3, stronger effect = lower value 1.01 | locus YEL003W, strain gim4, stronger effect = lower value 0.976 | locus YEL037C, strain rad23, stronger effect = lower value 0.957 | locus YEL061C, strain CIN8 (second series), stronger effect = lower value 0.96 | locus YER002W, strain NOP16, stronger effect = lower value 1 | locus YER015W, strain faa2, stronger effect = lower value 0.974 | locus YER016W, strain bim1, stronger effect = lower value 0.967 | locus YER111C, strain swi4, stronger effect = lower value 0.965 | locus YER155C, strain BEM2 (second series), stronger effect = lower value 0.939 | locus YFR010W, strain ubp6, stronger effect = lower value 0.95 | locus YGL167C, strain pmr1, stronger effect = lower value 0.943 | locus YGL173C, strain kem1, stronger effect = lower value 0.978 | locus YGL227W, strain vid30, stronger effect = lower value 0.947 | locus YGL240W, strain doc1, stronger effect = lower value 0.966 | locus YGL253W, strain hxk2, stronger effect = lower value 0.965 | locus YGR078C, strain PAC10, stronger effect = lower value 0.996 | locus YHR013C, strain ard1, stronger effect = lower value 0.967 | locus YHR027C, strain rpn1, stronger effect = lower value 0.966 | locus YHR030C, strain SLT2, stronger effect = lower value 1.08 | locus YHR079C, strain IRE1, stronger effect = lower value 1.1 | locus YHR142W, strain chs7, stronger effect = lower value 0.942 | locus YJL092W, strain hpr5, stronger effect = lower value 0.965 | locus YJL095W, strain BCK1 (second series), stronger effect = lower value 0.96 | locus YJL095W, strain BCK1, stronger effect = lower value 1.11 | locus YJL115W, strain asf1, stronger effect = lower value 0.952 | locus YJL129C, strain trk1, stronger effect = lower value 0.948 | locus YJL154C, strain vps35, stronger effect = lower value 0.961 | locus YJL164C, strain tpk1, stronger effect = lower value 0.995 | locus YJL166W, strain qcr8, stronger effect = lower value 0.949 | locus YJL187C, strain SWE1, stronger effect = lower value 0.968 | locus YJR066W, strain TOR1, stronger effect = lower value 0.962 | locus YJR075W, strain HOC1, stronger effect = lower value 0.979 | locus YKL160W, strain elf1, stronger effect = lower value 0.981 | locus YKR026C, strain gcn3, stronger effect = lower value 0.96 | locus YKR091W, strain srl3, stronger effect = lower value 0.977 | locus YLL001W, strain dnm1, stronger effect = lower value 0.968 | locus YLL026W, stronger effect = lower value 0.949 | locus YLL041C, strain sdh2, stronger effect = lower value 0.968 | locus YLR027C, strain aat2, stronger effect = lower value 0.977 | locus YLR113W, strain HOG1, stronger effect = lower value 0.977 | locus YLR221C, strain rsa3, stronger effect = lower value 0.995 | locus YLR258W, strain gsy2, stronger effect = lower value 0.963 | locus YLR262C, strain YPT6 (second series), stronger effect = lower value 0.962 | locus YLR320W, strain mms22, stronger effect = lower value 1 | locus YLR342W, strain FKS1, stronger effect = lower value 0.98 | locus YLR357W, strain rsc2, stronger effect = lower value 0.948 | locus YLR370C, strain arc18, stronger effect = lower value 0.945 | locus YLR384C, strain iki3, stronger effect = lower value 0.962 | locus YML120C, strain ndi1, stronger effect = lower value 0.964 | locus YMR058W, strain fet3, stronger effect = lower value 0.952 | locus YMR125W, strain sto1, stronger effect = lower value 0.948 | locus YMR129W, stronger effect = lower value 0.982 | locus YMR205C, strain PFK2, stronger effect = lower value 0.967 | locus YMR231W, strain pep5, stronger effect = lower value 0.972 | locus YMR263W, strain SAP30, stronger effect = lower value 0.989 | locus YMR307W, strain GAS1, stronger effect = lower value 0.981 | locus YNL071W, strain lat1, stronger effect = lower value 0.979 | locus YNL153C, strain GIM3, stronger effect = lower value 1 | locus YNL175C, strain NOP13, stronger effect = lower value 1.02 | locus YNL183C, strain NPR1, stronger effect = lower value 0.938 | locus YNL197C, strain WHI3, stronger effect = lower value 0.979 | locus YNL209W, strain ssb2, stronger effect = lower value 0.973 | locus YNL224C, strain SQS1, stronger effect = lower value 1.02 | locus YNL248C, strain rpa49, stronger effect = lower value 0.964 | locus YNL322C, strain KRE1 (second series), stronger effect = lower value 0.967 | locus YNL322C, strain KRE1, stronger effect = lower value 0.972 | locus YNR049C, strain mso1, stronger effect = lower value 0.962 | locus YOR001W, strain rrp6, stronger effect = lower value 0.972 | locus YOR070C, strain gyp1, stronger effect = lower value 0.984 | locus YOR080W, strain dia2, stronger effect = lower value 0.958 | locus YOR083W, strain WHI5 (second series), stronger effect = lower value 0.995 | locus YOR083W, strain WHI5, stronger effect = lower value 0.982 | locus YOR106W, strain vam3, stronger effect = lower value 0.948 | locus YOR231W, strain MKK1, stronger effect = lower value 1.05 | locus YOR265W, strain rbl2, stronger effect = lower value 0.965 | locus YOR270C, strain vph1, stronger effect = lower value 0.866 | locus YOR290C, strain snf2, stronger effect = lower value 0.974 | locus YPL051W, strain arl3, stronger effect = lower value 0.985 | locus YPL055C, strain LGE1, stronger effect = lower value 0.962 | locus YPL078C, strain atp4, stronger effect = lower value 0.957 | locus YPL106C, strain sse1, stronger effect = lower value 0.936 | locus YPL240C, strain hsp82, stronger effect = lower value 0.979 | locus YPL241C, strain CIN2, stronger effect = lower value 1 | locus YPL256C, strain CLN2, stronger effect = lower value 1.1
